The values that follow come from PubChem BioAssay (Tox21).

Assay [1] in a line: qHTS assay to identify small molecule antagonists of the estrogen related receptor (ERR) signaling pathway from Tox21 library - cell viability counter screen (AID 1224834). Note: nearly all actives have a fitted effect of over 30% in size. The gist of the method:
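Counter screen run in ERR cells (2,000 cells/well): cells pre-incubated 6 h, then treated with compounds for 17.5 h at 37 C. Fluorescence was read 30 min after CellTiter-Fluor addition.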
For orientation: qHTS replaces the single test concentration by a dilution series.

Assay [2] deals with Luciferin 4-monooxygenase (Photinus pyralis) (UniProt P08659). Briefly: qHTS assay to identify small molecule inhibitors of firefly luciferase (AID 1224835). Note: series mostly up to about 120 µM; nearly all actives have a fitted effect of over 25% in size. The method in brief: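 Quantitative HTS format; KM concentrations of both substrates. Purified P. pyralis FLuc activity quantified from luminescence images.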
Luciferin 4-monooxygenase (Photinus pyralis), sequence (P08659 whole entry, looked up): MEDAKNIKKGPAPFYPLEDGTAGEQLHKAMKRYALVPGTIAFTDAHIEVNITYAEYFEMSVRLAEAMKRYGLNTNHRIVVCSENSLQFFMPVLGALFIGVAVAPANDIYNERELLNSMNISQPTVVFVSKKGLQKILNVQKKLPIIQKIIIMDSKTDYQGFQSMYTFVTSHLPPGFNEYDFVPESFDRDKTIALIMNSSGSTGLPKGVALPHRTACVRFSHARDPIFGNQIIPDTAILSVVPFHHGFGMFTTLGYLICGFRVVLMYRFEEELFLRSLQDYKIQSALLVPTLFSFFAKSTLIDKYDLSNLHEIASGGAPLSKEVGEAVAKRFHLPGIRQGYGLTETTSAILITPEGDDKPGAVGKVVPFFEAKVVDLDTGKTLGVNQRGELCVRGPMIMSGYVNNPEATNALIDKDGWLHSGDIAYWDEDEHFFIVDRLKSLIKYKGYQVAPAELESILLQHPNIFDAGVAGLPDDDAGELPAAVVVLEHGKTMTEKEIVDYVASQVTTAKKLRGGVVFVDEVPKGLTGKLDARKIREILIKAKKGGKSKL
The nature of assay [3]: qHTS assay to identify small molecule agonists of the constitutive androstane receptor (CAR) signaling pathway - cell viability counter screen (AID 1224836). Note: series mostly up to about 92 µM; nearly all actives have a fitted effect of over 45% in size. The gist of the method: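 HepG2-CYP2B6-hCAR, 2500 cells/well, 4 h pre-incubation; cpd 15 conc + PK11195 0.75 uM final; 23 h, 37 C/5% CO2; CellTiter-Fluor, fluorescence.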
Assay [4] can be described thus: qHTS assay to identify small molecule antagonists of the constitutive androstane receptor (CAR) signaling pathway - cell viability counter screen (AID 1224837). Note: series mostly up to about 92 µM; nearly all actives have a fitted effect of over 45% in size. The method in brief: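 CITCO at 50 nM final was added alongside compounds (15 concentrations) to double-stable hCAR/CYP2B6-2.2kb HepG2 cells. Following 23 hr at 37 C, cell viability was quantified by CellTiter-Fluor fluorescence intensity.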

A short description of assay [5]: qHTS assay to identify small molecule antagonists of the estrogen related receptor signaling pathway with the pleiotropic PPARgamma coactivator (PGC) from Tox21 10K library - cell viability counter screen (AID 1224840; active = well fitted cell-killing curve with a large enough effect in the repeat runs, not every such curve was filed as active; note: nearly all actives have a fitted effect of over 40% in size). The method in brief:
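Readout: fluorescence intensity from CellTiter-Fluor after 30 min at 37 C/5% CO2. Preceded by 17.5 h treatment of PGC/ERR cells with DMSO-dissolved compounds, added 6 h post-seeding.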

Assay [6] can be described thus: qHTS assay to identify small molecule antagonists of the estrogen related receptor signaling pathway with the pleiotropic PPARgamma coactivator (PGC) from Tox21 10K library (AID 1224841; call rule not given here; note: actives are mostly falling curves and most rising ones were filed inactive; nearly all actives have a fitted effect of over 50% in size; note: potency is the fitted concentration of half-maximal effect). The method in brief:
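One-Glo luminescence, measured after half an hour at room temperature, quantified reporter output of PGC/ERR cells. These had been plated at 2,000 per well, incubated 6 h, dosed with compounds in DMSO, then kept 18 h at 37 C.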

Assay [7] in a line: qHTS assay to identify small molecule agonists of the estrogen related receptor signaling pathway with the pleiotropic PPARgamma coactivator (PGC) from Tox21 10K library (AID 1224842). Note: nearly all actives have a fitted effect of over 15% in size. The method in brief:
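PGC/ERR reporter cells (NTP line) were seeded 2,000 per well, rested 6 h at 37 C/5% CO2, then pin-dosed with compounds in DMSO for 18 h at 37 C; luciferase read by One-Glo luminescence after 30 min at room temperature.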

In assay [8] the target is Nuclear receptor subfamily 1 group I member 3 (Homo sapiens) (UniProt Q14994). As to the kind of experiment: qHTS assay to identify small molecule antagonists of the constitutive androstane receptor (CAR) signaling pathway (AID 1224838). Note: nearly all actives have a fitted effect of over 40% in size. Note: potency is the fitted concentration of half-maximal effect. The method in brief: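 Inhibition of CITCO-driven (50 nM final) CYP2B6 reporter expression is measured in HepG2 cells stably carrying hCAR. Fifteen compound concentrations are applied for 24 h at 37 C, followed by luciferase luminescence.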
Nuclear receptor subfamily 1 group I member 3 (Homo sapiens), sequence (Q14994 whole entry, looked up): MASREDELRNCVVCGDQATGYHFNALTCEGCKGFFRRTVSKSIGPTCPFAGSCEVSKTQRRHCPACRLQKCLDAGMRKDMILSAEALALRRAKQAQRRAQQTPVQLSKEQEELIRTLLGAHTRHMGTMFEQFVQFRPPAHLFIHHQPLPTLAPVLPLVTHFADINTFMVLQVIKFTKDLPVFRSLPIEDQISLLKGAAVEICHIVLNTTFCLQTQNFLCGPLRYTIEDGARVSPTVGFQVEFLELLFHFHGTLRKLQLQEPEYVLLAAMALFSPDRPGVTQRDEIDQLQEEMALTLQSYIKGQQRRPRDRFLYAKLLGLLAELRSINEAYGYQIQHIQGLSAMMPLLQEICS

Assay [9] shares this target. As to the kind of experiment: qHTS assay to identify small molecule agonists of the constitutive androstane receptor (CAR) signaling pathway (AID 1224839). Note: series mostly up to about 92 µM; nearly all actives have a fitted effect of over 15% in size. The method in brief:
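HepG2-CYP2B6-hCAR cells, 2500/well, 4 h pre-incubation; compounds 15 conc.; PK11195 0.75 uM final; 24 h, 37 C/5% CO2; ONE-Glo luciferase read.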

Results filed as inconclusive are left out. Values without a mark were called inactive. The source made the active and inactive calls. Unless noted, calls come from the whole dose curve; as a rule, active = well fitted curve in the direction sought with a large enough effect in the repeat runs; inconclusive = weak or mixed curves; inactive = no such curve, though single readings can be large; an effect the other way counts as inactive or inconclusive.

With `CCCCCCCCCCCl`, the Potency result in [1], in assay [2], in assay [6] and in [7] was “inactive” throughout. In addition, the compound was classed as inactive in assay [3], in [4] and in [5].

With `CCCCCCCCCCCCI`, the Potency result in [1], in [8] and in assay [9] was “inactive” in each case. The compound was called inactive in assay [3], in [4] and in [5].

On to `CC(C)CCCC(C)NCCC(C)C` (stereo not drawn), for which the Potency entry in [1], in assay [2], in assay [6] and in [7] was “inactive” throughout. For the same compound, the compound was classed as inactive in [3], in assay [4] and in assay [5].

With `NC(=O)c1ncn([C@@H]2O[C@H](CO)[C@@H](O)[C@H]2O)c1N`, the Potency entry in assay [1], in assay [2], in assay [8] and in assay [9] was “inactive” throughout. Moreover, the result in assay [4] and in [5] was inactive.

As for `COC(=O)CCCCCCCCC(=O)OC`, the Potency result in assay [1], in assay [2], in assay [6] and in [7] was “inactive” throughout. For the same compound, the compound was classed as inactive in assay [3], in [4] and in assay [5].

As for `Cc1c(C)n(CCN(C)C)c2ccc(C(=O)OCCN(C)C)cc12`, the Potency result in assay [1], in assay [2], in [9] and in assay [7] was “inactive” in each case. Also, the Potency in assay [8] was 29.8 µM (active).

For the compound `c1ccc2cnncc2c1`, the Potency entry in assay [1], in [2] and in assay [7] was “inactive” in each case. Moreover, the outcome in assay [3], in assay [4] and in assay [5] was inactive. Further, in [6], the Potency was 27.4 µM (active).

Take `CCCCc1ccc(N)cc1`: the Potency result in assay [1], in [8] and in assay [9] was “inactive” throughout. Moreover, the call in assay [3], in assay [4] and in assay [5] was inactive.

In the case of `CCCc1ccccc1O`, the Potency entry in assay [1], in assay [8] and in assay [9] was “inactive” each time. For the same compound, the outcome in assay [3], in [4] and in [5] was inactive.

For the compound `C1COCCO1`, the Potency entry in assay [1], in assay [2], in assay [6] and in assay [7] was “inactive” in each case. Besides, the compound was classed as inactive in [3], in assay [4] and in assay [5].

Consider `CC1=CC(C)C(C=O)C(C)C1` (stereo not drawn), for which the Potency result in assay [1], in assay [8] and in assay [9] was “inactive” each time. For the same compound, the call in assay [3], in assay [4] and in [5] was inactive.

As for `C#CC(O)C(CC)CCCC` (stereo not drawn), the Potency result in [1], in assay [8] and in assay [9] was “inactive” throughout. The call in assay [3], in assay [4] and in [5] was inactive.

As for `NC1CCN(c2cccc(Cl)n2)CC1`, the Potency result in assay [1], in assay [8] and in assay [9] was “inactive” each time. In addition, the result in assay [3], in assay [4] and in [5] was inactive.

With `O=c1[nH]c2ccccc2c(=O)n1CCCl`, the Potency result in assay [1], in assay [8], in [9], in assay [6] and in assay [7] was “inactive” in each case. For the same compound, the compound was classed as inactive in assay [3], in [4] and in assay [5].

On to `COc1cccc(Br)c1`, for which the Potency result in [1], in assay [6] and in assay [7] was “inactive” in each case. Moreover, the compound was classed as inactive in assay [3], in [4] and in assay [5].

Regarding `CCc1cc(S(=O)(=O)O)c2cc(C(C)C)cccc1-2`, the Potency result in assay [1] is “inactive”. Moreover, the compound was classed as inactive in assay [3], in assay [4] and in assay [5].

As for `O=C1OC(=O)c2cc([N+](=O)[O-])ccc21`, the Potency result in [1] was “inactive”. Further, the result in assay [3], in assay [4] and in [5] was inactive.

In the case of `CC(C)(O)C(=O)c1ccc(OCCO)cc1`, the Potency result in assay [1] is “inactive”. For the same compound, the outcome in [3], in assay [4] and in assay [5] was inactive.

`CCCCCCC(CCCCCCCCCCC(=O)OCC(COC(C)=O)OC(C)=O)OC(C)=O` (stereo not drawn): the Potency result in assay [1] is “inactive”. Further, the outcome in assay [3], in assay [4] and in assay [5] was inactive.

As for `Nc1ccn(C2CO[C@H](CO)O2)c(=O)n1` (stereo partly drawn), the Potency entry in [1], in assay [6] and in assay [7] was “inactive” in each case. Besides, the compound was called inactive in [3], in assay [4] and in assay [5].

For the compound `CCO[Si](CCCN=C=O)(OCC)OCC`, the Potency entry in [1], in [8], in assay [9], in [6] and in assay [7] was “inactive” in each case. The compound was classed as inactive in assay [3], in [4] and in [5].

With `C=C(C)C1CC=C(C)C(O)C1` (stereo not drawn), the Potency entry in [1], in assay [8], in assay [9], in assay [6] and in [7] was “inactive” in each case. Besides, the compound was called inactive in [3], in assay [4] and in assay [5].

In the case of `Cc1c(F)cc2c(=O)c(C(=O)O)cn3c2c1CCC3C` (stereo not drawn), the Potency result in assay [2], in [8], in assay [9] and in assay [7] was “inactive” in each case. For the same compound, the compound was classed as inactive in assay [3], in assay [4] and in assay [5].

On to `Nc1ccc2cc(S(=O)(=O)O)ccc2c1`, for which the Potency entry in [1], in assay [8] and in assay [9] was “inactive” throughout. In addition, the result in [3], in assay [4] and in assay [5] was inactive.

For `CC1CCN(CCCC(=O)c2ccc(F)cc2)CC1`, the Potency result in [1], in assay [8], in [9], in [6] and in [7] was “inactive” throughout. In addition, the call in [3], in assay [4] and in assay [5] was inactive.

Regarding `CC(C)(O)c1ccccc1`, the Potency result in assay [1], in [8], in assay [9], in assay [6] and in assay [7] was “inactive” in each case. The call in assay [3], in assay [4] and in assay [5] was inactive.
